This passage reports growth results from PubChem BioAssay (NCI).

This is part of a sample that, as a whole, favours compounds with a hit. Of some 83,000 tested, about 20% had one in any assay.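 Cells were grown in 96-well plates and exposed to the test compound at a single concentration for 48 hours; results are reported as percent growth, with values below 10 considered active.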 Unmarked numbers belong to inactive results. Calls of active or inactive are those of the source.

In this test the test system is HL-60(TB) leukemia. As to the kind of experiment: NCI-60 one-dose screen, 48 h (100 = growth as untreated, 0 = no growth, -100 = all killed). The following applies: 10 µM unless noted.
For `COc1cc(N2CCC(N(C)C)CC2)ccc1Nc1ncc(Cl)c(Nc2ccccc2P(C)(C)=O)n1`, the growth was 10%.
For `CNC(=O)c1cc(Oc2ccc3c(c2)sc2nc(-c4ccc(NC(C)=O)cc4)cn23)ccn1` the value was 44.2%.
The figure for `CCOc1ccc(NC(=O)Nc2cc(C(C)C)ccc2C)cc1` is 95.2%.
On to `O=C1Nc2ccc(Cl)cc2/C1=C/c1cccs1`, for which the growth was 98%.
Consider `Cn1cc(-c2csc(-c3cn(CCO)c4ccc(F)cc34)n2)c2cccnc21`, for which the growth is 50.2%.
For `Cc1ccc(C(=O)C(Br)C(Br)c2ccccc2)cc1` (stereo not given), the growth is 45.1%.
The figure for `O=C(N/N=C(\CS(=O)(=O)c1ccccc1)c1cc2cc(Br)ccc2oc1=O)c1ccccc1` is 119%; for `CCN(CC)CCC(=O)Nc1cccc2c1C(=O)c1c(c(O)c3ccccc3c1O)C2=O` it is 27.8%.
The figure for `Cc1ccc2c(c1)O/C(=C\c1cccc(OCC(=O)c3ccccc3)c1)C2=O` is 12.1%; for `O=C1c2cccc3c([N+](=O)[O-])ccc(c23)C(=O)N1CCCCl` it is -25.4% [100 µM] (active); for `COc1cccc(-c2nc3sccn3c2-c2ccnc(NCCNS(=O)(=O)c3ccc(F)cc3)c2)c1` it is -6.21% (active).
On to `COc1ccc(/C=C2/SC(=O)N(CC(=O)N3CCN(c4cc5c(cc4F)c(=O)c(C(=O)O)cn5C4CC4)CC3)C2=O)cc1`, for which the growth is 105%.
The figure for `Fc1cc(C(F)(F)F)ccc1-c1cncnc1NC1CCCCCC1` is 86.4%.
`Cn1c(N)c(N=Nc2ccc(S(=O)(=O)Nc3nccs3)cc2)c(=O)n(C)c1=O`: the growth is 94.6%.
The figure for `CC1CCCN(CCCCCOc2ccc3oc4ccccc4c(=O)c3c2)C1` (stereo not given) is 45.5%; for `Cc1nc2cc(-c3nn(C(C)C)c4ncnc(N)c34)ccc2o1` it is 5.12% (active).
On to `O=C(Nc1cc(F)cc2cccnc12)c1cnc(N2CCNCC2)cn1`, for which the growth was 77.1%.
For `CC(=O)NCCCS(=O)(=O)O` the value was 102%.
The figure for `Cc1[nH]c(C(=O)Nc2ccc(C(=O)N3CCNCC3)cc2OC(C)C)c(Cl)c1Cl` is 57.4%.
For `CCn1cc(C(=O)O)c(=O)c2cc(F)c(N3CCN(CC(=O)Nc4ccc(S(=O)(=O)Nc5nccc(C)n5)cc4)C(C)C3)c(F)c21` (stereo not given) the value was 115%.
In the case of `COc1cc(Cl)cc(-c2nn(-c3cccc(NC(=O)c4ccc(Cl)c(Cl)c4)c3)cc2-c2ccncc2)c1`, the growth is 94.1%.
The figure for `CN1C(=O)C2(SCC(C(=O)NCc3ccccc3)N2C(=O)C2CCCCC2)c2ccccc21` (stereo not given) is 80.4%; for `C=C1N(C)c2ccc(Cl)cc2C1(C)C` it is 6.42% (active); for `CCC(C)[C@H](NC(=O)NC(=O)NC(=O)CI)C(=O)OC` (stereo not given in full) it is 71.8%.
For `O=C(C1CCCCC1)[C@@H]1[C@]2(C(=O)NC3CCCCC32)[C@@H]2CCCN2[C@@]12C(=O)NC1CCC(Cl)CC12` (stereo not given in full) the value was -65.9% [100 µM] (active).
